Measured values from PubChem BioAssay AID1159580 (chemical genetic matrix, 2015).
The campaign covered roughly 5,500 compounds. About 2,000 (36%) were called active. Not shown: some 18% with an inconclusive outcome. Cut-off read from the data, not from the text of the source: active = normalized growth mostly below about 0.91 (no sharp cut-off); inconclusive = no clear call, values can overlap the other calls; inactive = mostly above about 0.92. The list shows a part of the results.

Assay: chemical genetic growth profiling, strain panel (AID 1159580);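 note: tested at 20 µM; growth read once vehicle control cultures reached saturation at 30 °C; 1 = growth at the plate median or of vehicle wells; lower values mean less growth of the strain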
Settings: growth OD

Measured: normalized growth

CC(NCCC(c1ccccc1)c1ccccc1)c1ccccc1 (configuration not stated)
active: S. cerevisiae deletion strains, locus YJR075W, strain HOC1, active compounds read low 0.875 | S. cerevisiae deletion strains, locus YLR370C, strain arc18, active compounds read low 0.822 | S. cerevisiae deletion strains, locus YML120C, strain ndi1, active compounds read low 0.886 | S. cerevisiae deletion strains, locus YMR058W, strain fet3, active compounds read low 0.849 | S. cerevisiae deletion strains, locus YMR231W, strain pep5, active compounds read low 0.731 | S. cerevisiae deletion strains, locus YNL209W, strain ssb2, active compounds read low 0.888 | S. cerevisiae deletion strains, locus YOL006C, strain TOP1, active compounds read low 0.468 | S. cerevisiae deletion strains, locus YOR001W, strain rrp6, active compounds read low 0.887 | S. cerevisiae deletion strains, locus YOR070C, strain gyp1, active compounds read low 0.908 | S. cerevisiae deletion strains, locus YOR083W, strain WHI5, active compounds read low 0.846 | S. cerevisiae deletion strains, locus YOR106W, strain vam3, active compounds read low 0.618 | S. cerevisiae deletion strains, locus YOR136W, strain idh2, active compounds read low 0.907 | S. cerevisiae deletion strains, locus YOR270C, strain vph1, active compounds read low 0.375 | S. cerevisiae deletion strains, locus YOR290C, strain snf2, active compounds read low 0.837 | S. cerevisiae deletion strains, locus YPL051W, strain arl3, active compounds read low 0.767 | S. cerevisiae deletion strains, locus YPR163C, strain tif3, active compounds read low 0.872
inactive: S. cerevisiae deletion strains, locus YKL009W, strain mrt4, active compounds read low 0.944 | S. cerevisiae deletion strains, locus YKL068W, active compounds read low 0.981 | S. cerevisiae deletion strains, locus YKL085W, strain MDH1 (second series), active compounds read low 0.985 | S. cerevisiae deletion strains, locus YKL085W, strain MDH1, active compounds read low 0.985 | S. cerevisiae deletion strains, locus YKL160W, strain elf1, active compounds read low 0.908 | S. cerevisiae deletion strains, locus YKL190W, strain CNB1, active compounds read low 0.988 | S. cerevisiae deletion strains, locus YKR001C, strain vps1, active compounds read low 0.936 | S. cerevisiae deletion strains, locus YKR026C, strain gcn3, active compounds read low 1.01 | S. cerevisiae deletion strains, locus YKR091W, strain srl3, active compounds read low 1 | S. cerevisiae deletion strains, locus YLL001W, strain dnm1, active compounds read low 0.945 | S. cerevisiae deletion strains, locus YLL026W, active compounds read low 0.981 | S. cerevisiae deletion strains, locus YLL041C, strain sdh2, active compounds read low 0.997 | S. cerevisiae deletion strains, locus YLR027C, strain aat2, active compounds read low 0.934 | S. cerevisiae deletion strains, locus YLR039C, strain RIC1, active compounds read low 1.28 | S. cerevisiae deletion strains, locus YLR058C, strain SHM2, active compounds read low 0.958 | S. cerevisiae deletion strains, locus YLR102C, strain apc9, active compounds read low 0.985 | S. cerevisiae deletion strains, locus YLR113W, strain HOG1, active compounds read low 1.01 | S. cerevisiae deletion strains, locus YLR221C, strain rsa3, active compounds read low 0.937 | S. cerevisiae deletion strains, locus YLR258W, strain gsy2, active compounds read low 0.974 | S. cerevisiae deletion strains, locus YLR262C, strain YPT6 (second series), active compounds read low 0.986 | S. cerevisiae deletion strains, locus YLR262C, strain YPT6, active compounds read low 1.16 | S. cerevisiae deletion strains, locus YLR268W, strain sec22, active compounds read low 0.989 | S. cerevisiae deletion strains, locus YLR320W, strain mms22, active compounds read low 0.898 | S. cerevisiae deletion strains, locus YLR330W, strain CHS5, active compounds read low 0.992 | S. cerevisiae deletion strains, locus YLR342W, strain FKS1 (second series), active compounds read low 0.885 | S. cerevisiae deletion strains, locus YLR342W, strain FKS1, active compounds read low 0.993 | S. cerevisiae deletion strains, locus YLR357W, strain rsc2, active compounds read low 1 | S. cerevisiae deletion strains, locus YLR371W, strain rom2, active compounds read low 0.97 | S. cerevisiae deletion strains, locus YLR384C, strain iki3, active compounds read low 1 | S. cerevisiae deletion strains, locus YLR418C, strain cdc73, active compounds read low 0.857 | S. cerevisiae deletion strains, locus YML016C, strain PPZ1, active compounds read low 0.977 | S. cerevisiae deletion strains, locus YML032C, strain rad52, active compounds read low 0.937 | S. cerevisiae deletion strains, locus YML124C, strain tub3, active compounds read low 0.991 | S. cerevisiae deletion strains, locus YMR078C, strain ctf18, active compounds read low 0.99 | S. cerevisiae deletion strains, locus YMR125W, strain sto1, active compounds read low 0.946 | S. cerevisiae deletion strains, locus YMR129W, active compounds read low 0.997 | S. cerevisiae deletion strains, locus YMR205C, strain PFK2, active compounds read low 0.963 | S. cerevisiae deletion strains, locus YMR223W, strain ubp8, active compounds read low 0.933 | S. cerevisiae deletion strains, locus YMR263W, strain SAP30, active compounds read low 0.942 | S. cerevisiae deletion strains, locus YMR307W, strain GAS1, active compounds read low 0.986 | S. cerevisiae deletion strains, locus YNL067W, strain RPL9B, active compounds read low 0.948 | S. cerevisiae deletion strains, locus YNL071W, strain lat1, active compounds read low 0.953 | S. cerevisiae deletion strains, locus YNL128W, strain TEP1, active compounds read low 0.884 | S. cerevisiae deletion strains, locus YNL153C, strain GIM3, active compounds read low 0.921 | S. cerevisiae deletion strains, locus YNL183C, strain NPR1, active compounds read low 0.933 | S. cerevisiae deletion strains, locus YNL233W, strain BNI4, active compounds read low 0.927 | S. cerevisiae deletion strains, locus YNL248C, strain rpa49, active compounds read low 0.904 | S. cerevisiae deletion strains, locus YNL250W, strain rad50, active compounds read low 0.943 | S. cerevisiae deletion strains, locus YNL271C, strain bni1, active compounds read low 0.99 | S. cerevisiae deletion strains, locus YNL298W, strain CLA4, active compounds read low 0.974 | S. cerevisiae deletion strains, locus YNL307C, strain MCK1, active compounds read low 0.974 | S. cerevisiae deletion strains, locus YNL322C, strain KRE1 (second series), active compounds read low 1.03 | S. cerevisiae deletion strains, locus YNL322C, strain KRE1, active compounds read low 0.97 | S. cerevisiae deletion strains, locus YNR049C, strain mso1, active compounds read low 1 | S. cerevisiae deletion strains, locus YNR052C, strain pop2, active compounds read low 0.92 | S. cerevisiae deletion strains, locus YOL012C, strain htz1 0.924 | S. cerevisiae deletion strains, locus YOL147C, strain pex11, active compounds read low 1 | S. cerevisiae deletion strains, locus YOR061W, strain CKA2, active compounds read low 0.938 | S. cerevisiae deletion strains, locus YOR069W, strain VPS5, active compounds read low 0.986 | S. cerevisiae deletion strains, locus YOR080W, strain dia2, active compounds read low 1 | S. cerevisiae deletion strains, locus YOR144C, strain elg1, active compounds read low 0.989 | S. cerevisiae deletion strains, locus YOR184W, strain ser1, active compounds read low 1.01 | S. cerevisiae deletion strains, locus YOR231W, strain MKK1, active compounds read low 0.992 | S. cerevisiae deletion strains, locus YOR265W, strain rbl2, active compounds read low 1 | S. cerevisiae deletion strains, locus YOR316C, strain cot1, active compounds read low 0.98 | S. cerevisiae deletion strains, locus YPL055C, strain LGE1, active compounds read low 0.782 | S. cerevisiae deletion strains, locus YPL078C, strain atp4, active compounds read low 0.939 | S. cerevisiae deletion strains, locus YPL106C, strain sse1, active compounds read low 1.08 | S. cerevisiae deletion strains, locus YPL240C, strain hsp82, active compounds read low 0.999 | S. cerevisiae deletion strains, locus YPL241C, strain CIN2, active compounds read low 0.985 | S. cerevisiae deletion strains, locus YPL256C, strain CLN2, active compounds read low 0.972 | S. cerevisiae deletion strains, locus YPR119W, strain clb2, active compounds read low 0.994 | S. cerevisiae deletion strains, locus YPR141C, strain kar3, active compounds read low 0.969 | S. cerevisiae deletion strains, locus YPR167C, strain met16, active compounds read low 0.977 | S. cerevisiae deletion strains, strain wtn01, active compounds read low 0.964 | S. cerevisiae strains, strain wild type, active compounds read low 0.974
